Measured values published in paper PMC7862700, “An all-to-all approach to the identification of sequence-specific readers for epigenetic DNA modifications on cytosine”.

Tests used:
Experiment in all cases: DAPPL (digital affinity profiling via proximity ligation, sequencing); 10 mM Tris-HCl pH 7.5, 50 mM NaCl, 1 mM DTT, 4% glycerol, room temperature, 30 min; GST-TFs on glutathione beads, 16-mer random dsDNA library, 0.1% formaldehyde crosslink after washing; high values mean tight binding
Settings in all cases: protein: recombinant; tags: N-terminal GST; dsDNA, one strand shown
FEV = biological target: T1, FEV (Homo sapiens, UniProt Q99581 1-238)
T1 sequence: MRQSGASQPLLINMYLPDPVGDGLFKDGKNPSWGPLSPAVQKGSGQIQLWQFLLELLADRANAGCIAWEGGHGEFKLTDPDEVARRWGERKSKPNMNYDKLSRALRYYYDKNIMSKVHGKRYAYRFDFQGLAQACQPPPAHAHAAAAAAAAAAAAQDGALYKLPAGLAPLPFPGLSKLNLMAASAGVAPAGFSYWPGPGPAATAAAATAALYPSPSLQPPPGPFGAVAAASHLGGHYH
Procedure, shortened: (§1)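 After expression in yeast as GST fusions, human transcription factors were bound to glutathione beads, DNA-barcoded and mixed with a tag-only sample. The pools were incubated with 200 nmole of a 16-mer random double-stranded DNA library in Tris/NaCl/DTT/glycerol buffer (30 min, room temperature), washed and crosslinked with 0.1% formaldehyde. Proximity ligation with BsaI/T4 ligase ran for 1 h at 37 °C, before PCR amplification and sequencing on an Illumina NextSeq500. Binding signal is a hexamer's read frequency for a factor divided by its frequency for the tag-only sample.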

ETV5 = ETV5 (Homo sapiens, UniProt P41161 1-510)
Procedure, shortened: as §1

SPIC = biological target: T2, SPIC (Homo sapiens, UniProt Q8N5J4 1-248)
T2 sequence: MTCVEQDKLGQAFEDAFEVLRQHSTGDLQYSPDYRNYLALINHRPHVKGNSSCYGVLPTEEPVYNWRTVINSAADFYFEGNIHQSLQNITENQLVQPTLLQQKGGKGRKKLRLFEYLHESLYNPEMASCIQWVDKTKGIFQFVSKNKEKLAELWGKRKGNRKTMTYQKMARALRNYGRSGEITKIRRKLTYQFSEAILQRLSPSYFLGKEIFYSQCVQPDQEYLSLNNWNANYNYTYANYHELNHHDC
Procedure, shortened: as §1

ELF4 = ELF4 (Homo sapiens, UniProt Q99607 1-663)
Procedure, shortened: as §1

ELK4 = biological target: T3, ELK4 (Homo sapiens, UniProt P28324-2 1-405)
T3 sequence: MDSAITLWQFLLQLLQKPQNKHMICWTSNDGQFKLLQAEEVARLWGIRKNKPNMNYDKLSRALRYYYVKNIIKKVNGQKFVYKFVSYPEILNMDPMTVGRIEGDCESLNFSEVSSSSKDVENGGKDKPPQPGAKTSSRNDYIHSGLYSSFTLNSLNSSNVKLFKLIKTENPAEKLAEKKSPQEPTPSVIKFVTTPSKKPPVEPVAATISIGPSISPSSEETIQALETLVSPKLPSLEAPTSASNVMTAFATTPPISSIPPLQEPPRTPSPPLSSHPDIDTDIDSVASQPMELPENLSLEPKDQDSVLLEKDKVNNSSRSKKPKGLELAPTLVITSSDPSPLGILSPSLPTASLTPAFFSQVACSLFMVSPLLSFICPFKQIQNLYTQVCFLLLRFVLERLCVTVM
Procedure, shortened: as §1

ELF3 = biological target: T4, ELF3 (Homo sapiens, UniProt P78545 1-371)
T4 sequence: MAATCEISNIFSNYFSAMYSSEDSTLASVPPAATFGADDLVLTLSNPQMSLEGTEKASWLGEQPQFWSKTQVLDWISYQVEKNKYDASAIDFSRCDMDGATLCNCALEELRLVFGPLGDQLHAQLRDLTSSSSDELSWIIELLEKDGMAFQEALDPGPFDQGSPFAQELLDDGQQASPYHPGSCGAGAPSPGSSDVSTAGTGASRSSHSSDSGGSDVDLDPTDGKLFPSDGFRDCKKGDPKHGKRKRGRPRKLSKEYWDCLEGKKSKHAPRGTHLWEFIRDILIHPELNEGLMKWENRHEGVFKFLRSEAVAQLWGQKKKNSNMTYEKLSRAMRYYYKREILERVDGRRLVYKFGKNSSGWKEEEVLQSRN
Procedure, shortened: as §1

ETV1 = ETV1 (Homo sapiens, UniProt P50549 1-477)
Procedure, shortened: as §1

ERF = biological target: T5, ERF (Homo sapiens, UniProt P50548 1-548)
T5 sequence: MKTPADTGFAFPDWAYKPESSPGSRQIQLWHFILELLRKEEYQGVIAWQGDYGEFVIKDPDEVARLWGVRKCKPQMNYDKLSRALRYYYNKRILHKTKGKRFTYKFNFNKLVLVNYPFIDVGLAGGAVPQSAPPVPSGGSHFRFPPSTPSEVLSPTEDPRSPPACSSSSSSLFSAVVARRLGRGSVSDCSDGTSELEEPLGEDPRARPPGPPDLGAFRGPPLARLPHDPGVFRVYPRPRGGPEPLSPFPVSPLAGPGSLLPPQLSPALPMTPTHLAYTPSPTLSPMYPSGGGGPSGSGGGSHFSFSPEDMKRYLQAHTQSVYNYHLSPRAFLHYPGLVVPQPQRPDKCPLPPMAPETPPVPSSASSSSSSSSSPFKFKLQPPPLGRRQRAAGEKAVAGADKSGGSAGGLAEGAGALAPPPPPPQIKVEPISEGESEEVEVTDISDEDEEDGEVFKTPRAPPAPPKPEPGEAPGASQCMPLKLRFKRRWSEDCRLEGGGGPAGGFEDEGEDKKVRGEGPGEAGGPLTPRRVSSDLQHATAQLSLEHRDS
Procedure, shortened: as §1

ETV3L = biological target: T6, ETV3L (Homo sapiens, UniProt Q6ZN32 1-361)
T6 sequence: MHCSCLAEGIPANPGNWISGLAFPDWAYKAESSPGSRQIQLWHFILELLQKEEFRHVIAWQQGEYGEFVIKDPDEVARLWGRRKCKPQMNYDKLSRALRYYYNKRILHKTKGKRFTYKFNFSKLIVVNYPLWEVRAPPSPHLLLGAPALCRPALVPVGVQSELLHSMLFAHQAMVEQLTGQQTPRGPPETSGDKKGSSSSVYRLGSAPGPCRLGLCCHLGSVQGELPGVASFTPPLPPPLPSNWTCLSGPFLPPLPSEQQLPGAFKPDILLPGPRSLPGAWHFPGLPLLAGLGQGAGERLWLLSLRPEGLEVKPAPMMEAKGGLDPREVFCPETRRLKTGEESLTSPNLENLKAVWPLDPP
Procedure, shortened: as §1

ETS2 = biological target: T7, ETS2 (Homo sapiens, UniProt P15036 1-469)
T7 sequence: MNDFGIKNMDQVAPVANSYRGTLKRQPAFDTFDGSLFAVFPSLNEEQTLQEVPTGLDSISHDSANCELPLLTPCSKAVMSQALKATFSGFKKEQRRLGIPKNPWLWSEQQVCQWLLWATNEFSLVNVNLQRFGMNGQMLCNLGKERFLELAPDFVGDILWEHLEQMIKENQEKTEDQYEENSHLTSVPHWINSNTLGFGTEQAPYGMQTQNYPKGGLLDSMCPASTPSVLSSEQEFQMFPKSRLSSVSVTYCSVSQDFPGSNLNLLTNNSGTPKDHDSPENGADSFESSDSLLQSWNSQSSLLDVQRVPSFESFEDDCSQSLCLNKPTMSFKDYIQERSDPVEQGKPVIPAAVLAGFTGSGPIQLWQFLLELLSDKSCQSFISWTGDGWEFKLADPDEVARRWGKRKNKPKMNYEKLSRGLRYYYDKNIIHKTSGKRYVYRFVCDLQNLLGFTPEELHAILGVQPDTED
Procedure, shortened: as §1

SPDEF = biological target: T8, SPDEF (Homo sapiens, UniProt O95238 1-335)
T8 sequence: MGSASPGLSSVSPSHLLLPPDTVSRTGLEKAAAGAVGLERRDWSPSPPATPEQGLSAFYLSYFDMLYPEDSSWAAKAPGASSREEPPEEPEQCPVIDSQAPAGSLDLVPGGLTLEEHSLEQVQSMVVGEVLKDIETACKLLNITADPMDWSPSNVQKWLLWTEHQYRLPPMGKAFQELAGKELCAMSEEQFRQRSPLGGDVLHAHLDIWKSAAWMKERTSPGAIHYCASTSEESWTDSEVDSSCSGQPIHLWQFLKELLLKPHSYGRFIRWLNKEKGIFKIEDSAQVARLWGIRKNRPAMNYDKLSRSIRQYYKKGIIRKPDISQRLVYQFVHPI
Procedure, shortened: as §1

ETV7 = biological target: T9, ETV7 (Homo sapiens, UniProt Q9Y603 1-341)
T9 sequence: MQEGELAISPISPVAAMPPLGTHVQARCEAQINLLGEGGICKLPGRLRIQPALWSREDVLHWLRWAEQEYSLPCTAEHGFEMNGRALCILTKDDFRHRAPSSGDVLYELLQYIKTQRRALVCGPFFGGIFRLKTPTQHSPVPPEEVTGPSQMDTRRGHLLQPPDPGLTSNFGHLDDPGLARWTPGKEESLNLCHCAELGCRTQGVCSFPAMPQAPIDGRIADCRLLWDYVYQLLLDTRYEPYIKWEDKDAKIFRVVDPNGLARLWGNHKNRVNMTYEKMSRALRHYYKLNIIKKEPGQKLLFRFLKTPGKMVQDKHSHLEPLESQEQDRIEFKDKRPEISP
Procedure, shortened: as §1

ELF5 = biological target: T10, ELF5 (Homo sapiens, UniProt Q9UKW6-2 1-255)
T10 sequence: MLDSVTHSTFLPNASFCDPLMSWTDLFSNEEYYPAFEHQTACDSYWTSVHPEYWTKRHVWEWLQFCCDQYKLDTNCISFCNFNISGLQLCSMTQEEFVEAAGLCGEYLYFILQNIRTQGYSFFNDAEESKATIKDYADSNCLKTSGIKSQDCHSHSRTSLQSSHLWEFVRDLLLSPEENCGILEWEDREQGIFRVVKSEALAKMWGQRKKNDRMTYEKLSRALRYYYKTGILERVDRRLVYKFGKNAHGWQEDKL
Procedure, shortened: as §1

ETV3 = biological target: T11, ETV3 (Homo sapiens, UniProt P41162-2 1-143)
T11 sequence: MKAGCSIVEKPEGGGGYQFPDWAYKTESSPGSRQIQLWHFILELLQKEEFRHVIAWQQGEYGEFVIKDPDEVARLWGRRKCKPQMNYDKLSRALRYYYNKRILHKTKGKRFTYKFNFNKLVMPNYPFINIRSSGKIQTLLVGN
Procedure, shortened: as §1

ETV6 = ETV6 (Homo sapiens, UniProt P41212 1-452)
Procedure, shortened: as §1

ETV2 = biological target: T12, ETV2 (Homo sapiens, UniProt O00321 1-342)
T12 sequence: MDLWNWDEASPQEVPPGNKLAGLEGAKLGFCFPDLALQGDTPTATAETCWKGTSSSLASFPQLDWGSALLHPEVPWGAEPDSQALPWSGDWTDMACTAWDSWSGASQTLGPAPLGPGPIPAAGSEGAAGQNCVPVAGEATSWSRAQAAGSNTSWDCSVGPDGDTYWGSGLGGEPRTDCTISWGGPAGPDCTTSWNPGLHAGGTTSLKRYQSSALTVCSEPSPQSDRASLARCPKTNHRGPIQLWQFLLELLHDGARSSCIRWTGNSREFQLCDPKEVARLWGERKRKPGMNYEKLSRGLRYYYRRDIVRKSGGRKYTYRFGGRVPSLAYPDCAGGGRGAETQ
Procedure, shortened: as §1

Chain of ETV1 (P50549 whole entry): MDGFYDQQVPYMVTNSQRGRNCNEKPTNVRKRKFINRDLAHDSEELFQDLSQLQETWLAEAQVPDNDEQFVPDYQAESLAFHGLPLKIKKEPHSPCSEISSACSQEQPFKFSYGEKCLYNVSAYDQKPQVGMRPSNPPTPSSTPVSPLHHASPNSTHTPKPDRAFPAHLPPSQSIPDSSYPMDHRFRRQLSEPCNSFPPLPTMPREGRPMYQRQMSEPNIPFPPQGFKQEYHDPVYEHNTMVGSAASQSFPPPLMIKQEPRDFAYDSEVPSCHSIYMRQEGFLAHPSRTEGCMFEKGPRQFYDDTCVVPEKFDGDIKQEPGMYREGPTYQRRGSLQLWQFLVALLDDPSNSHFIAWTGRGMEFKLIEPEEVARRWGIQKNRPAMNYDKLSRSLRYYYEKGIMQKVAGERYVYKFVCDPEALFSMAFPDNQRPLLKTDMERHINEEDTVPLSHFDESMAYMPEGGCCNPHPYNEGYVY
Chain of ETV5 (P41161 whole entry): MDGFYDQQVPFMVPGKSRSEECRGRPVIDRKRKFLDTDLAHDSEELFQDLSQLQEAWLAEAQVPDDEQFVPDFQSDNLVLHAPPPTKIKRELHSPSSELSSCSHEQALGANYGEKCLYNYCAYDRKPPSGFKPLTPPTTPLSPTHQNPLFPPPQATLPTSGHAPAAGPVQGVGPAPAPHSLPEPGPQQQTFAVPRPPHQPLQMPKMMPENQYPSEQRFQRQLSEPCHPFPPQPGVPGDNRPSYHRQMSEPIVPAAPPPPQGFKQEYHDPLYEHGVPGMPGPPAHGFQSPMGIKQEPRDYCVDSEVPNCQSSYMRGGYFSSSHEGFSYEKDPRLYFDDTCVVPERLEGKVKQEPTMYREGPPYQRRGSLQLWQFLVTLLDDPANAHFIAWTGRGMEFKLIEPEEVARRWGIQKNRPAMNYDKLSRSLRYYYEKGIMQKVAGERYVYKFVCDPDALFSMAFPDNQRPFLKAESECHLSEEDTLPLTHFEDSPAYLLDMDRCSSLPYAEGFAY
Chain of ELF4 (Q99607 whole entry): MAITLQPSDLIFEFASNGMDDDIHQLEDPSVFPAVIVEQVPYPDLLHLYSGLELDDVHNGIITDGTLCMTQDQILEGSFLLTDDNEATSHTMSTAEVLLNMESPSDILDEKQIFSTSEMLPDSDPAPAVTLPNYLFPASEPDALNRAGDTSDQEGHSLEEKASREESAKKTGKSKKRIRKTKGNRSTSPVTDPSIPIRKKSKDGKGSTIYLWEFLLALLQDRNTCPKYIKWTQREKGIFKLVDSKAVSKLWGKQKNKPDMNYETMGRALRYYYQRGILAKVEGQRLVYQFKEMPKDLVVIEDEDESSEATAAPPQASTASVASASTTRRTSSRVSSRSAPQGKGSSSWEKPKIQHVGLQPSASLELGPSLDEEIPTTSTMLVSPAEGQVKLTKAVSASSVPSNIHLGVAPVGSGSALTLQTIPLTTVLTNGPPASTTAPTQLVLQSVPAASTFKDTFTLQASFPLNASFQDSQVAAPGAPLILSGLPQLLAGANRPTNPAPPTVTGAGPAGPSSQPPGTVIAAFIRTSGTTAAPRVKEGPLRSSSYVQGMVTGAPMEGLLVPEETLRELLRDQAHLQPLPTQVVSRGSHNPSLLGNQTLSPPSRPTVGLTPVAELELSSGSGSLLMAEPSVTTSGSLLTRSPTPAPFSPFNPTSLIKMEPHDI
Chain of ETV6 (P41212 whole entry): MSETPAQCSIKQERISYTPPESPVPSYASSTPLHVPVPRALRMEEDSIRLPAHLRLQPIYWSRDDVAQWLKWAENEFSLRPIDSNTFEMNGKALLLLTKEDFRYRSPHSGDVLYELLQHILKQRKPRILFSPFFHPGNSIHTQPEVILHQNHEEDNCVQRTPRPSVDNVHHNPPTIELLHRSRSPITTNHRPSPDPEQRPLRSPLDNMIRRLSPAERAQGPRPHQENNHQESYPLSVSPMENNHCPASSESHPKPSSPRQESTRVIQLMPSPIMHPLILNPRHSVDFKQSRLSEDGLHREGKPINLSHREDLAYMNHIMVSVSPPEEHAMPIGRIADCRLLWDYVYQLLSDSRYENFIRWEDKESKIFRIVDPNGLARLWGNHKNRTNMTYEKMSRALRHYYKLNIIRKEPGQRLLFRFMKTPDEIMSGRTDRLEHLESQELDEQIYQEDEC

Sequence | binding signal (FEV) | binding signal (ETV5) | binding signal (SPIC) | binding signal (ELF4) | binding signal (ELK4) | binding signal (ELF3) | binding signal (ETV1) | binding signal (ERF) | binding signal (ETV3L) | binding signal (ETS2) | binding signal (SPDEF) | binding signal (ETV7) | binding signal (ELF5) | binding signal (ETV3) | binding signal (ETV6) | binding signal (ETV2)
ATGTCA | 1.03 fold enrichment (6-mer frequency, TF over GST control) | 1.08 fold enrichment (6-mer frequency, TF over GST control) | 1.21 fold enrichment (6-mer frequency, TF over GST control) | 1.19 fold enrichment (6-mer frequency, TF over GST control) | 1.14 fold enrichment (6-mer frequency, TF over GST control) | 1.28 fold enrichment (6-mer frequency, TF over GST control) | 1.11 fold enrichment (6-mer frequency, TF over GST control) | 1.2 fold enrichment (6-mer frequency, TF over GST control) | 1.2 fold enrichment (6-mer frequency, TF over GST control) | 1.2 fold enrichment (6-mer frequency, TF over GST control) | 1.1 fold enrichment (6-mer frequency, TF over GST control) | 1.02 fold enrichment (6-mer frequency, TF over GST control) | 1.09 fold enrichment (6-mer frequency, TF over GST control) | 1.12 fold enrichment (6-mer frequency, TF over GST control) | 1.11 fold enrichment (6-mer frequency, TF over GST control) | 
CGTATG |  | 1.09 fold enrichment (6-mer frequency, TF over GST control) | 1.07 fold enrichment (6-mer frequency, TF over GST control) | 1.04 fold enrichment (6-mer frequency, TF over GST control) | 1 fold enrichment (6-mer frequency, TF over GST control) |  | 1.04 fold enrichment (6-mer frequency, TF over GST control) | 1.02 fold enrichment (6-mer frequency, TF over GST control) | 1.07 fold enrichment (6-mer frequency, TF over GST control) | 1.11 fold enrichment (6-mer frequency, TF over GST control) | 1.05 fold enrichment (6-mer frequency, TF over GST control) | 1.03 fold enrichment (6-mer frequency, TF over GST control) | 1.04 fold enrichment (6-mer frequency, TF over GST control) | 1.13 fold enrichment (6-mer frequency, TF over GST control) | 1.02 fold enrichment (6-mer frequency, TF over GST control) | 1.09 fold enrichment (6-mer frequency, TF over GST control)
